hERG WT inh = KCNH2 (human, wildtype) channel inhibition | Q12809 | U2OS, BacMam KCNH2, thallium flux FluxOr; active compounds read low | activity change, % at 1.84 µM | 340,000 compounds, 0.37% hits | AID 720551;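 active means maximum activity change below -70%; inconclusive means maximum activity change between -70% and -50%; inactive means maximum activity change above -50%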; further: on the % scale 0 is the no-effect control and ±100 the full control effect
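U2OS cells transduced with wild-type KCNH2 virus are loaded with FluxOr dye for 45 min, and thallium flux is measured in kinetic reads before and after stimulation buffer. Rate constants are normalized to DMSO controls.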
Rango complex inh = Rango-importin beta binding inhibition. Rango CFP/YFP FRET sensor + importin beta, 45 min. Potency, µM (highest dose often 92.2 µM), for the others: at the highest dose inhibition of complex formation. 340,000 compounds, 0.031% hits;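 further: potency means the concentration at half of the fitted maximal effect; 0% = DMSO wells and 100% = buffer wells lacking importin beta; nearly all actives have a fitted effect of over 15% in size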
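FRET biosensor Rango (snurportin 1 IBB between N-terminal EYFP and C-terminal Cerulean), 50 nM in PBS/1 mM DTT/0.02% Tween-20/0.1% BSA, preincubated 5 min RT with compound; 0.125 microM importin beta added, 45 min RT, CFP/YFP FRET ratio read.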
Rango release inh = inhibition of RanGTP-driven Rango-importin beta dissociation. AID 540253. O95149+P62826. Potency, µM (doses to about 46.1 µM), for inactives: at the top dose activity change, negative = inhibition. 340,000 compounds, 0.071% hits. Biochemical FRET Rango-importin beta, RanGTP-induced dissociation; further: potency means the concentration at half of the fitted maximal effect; % of control where 0% means no effect; nearly all actives have a fitted effect of over 45% in size
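Quantitative HTS using a FRET biosensor: 0.1 uM Rango, 0.25 uM importin beta, 0.6 uM Ran, 2 mM GTP, 0.2 uM RCC1 final, PBS with DTT, Tween-20 and BSA. Post-read taken 45 min after Ran addition.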
KCNH2 3.1 block = blocks the human KCNH2 3.1 channel isoform; 340,000 compounds, 0.95% hits; activity change, % (tested at about 1.8 µM); U2OS KCNH2 3.1, thallium flux FluxOr; active compounds read low;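 active means maximum activity change below -70%; inconclusive means maximum activity change from -70% to -50%; inactive means maximum activity change above -50%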;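 further: thallium influx rate constant from kinetic fluorescence after stimulation buffer; on the % scale 0 is the no-effect control and ±100 the full control effect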
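Virally transduced U2OS (3.1 isoform, 4 h infection in dark at RT) → overnight 37 C → FluxOr + Red40 in HBSS/HEPES, 45 min → stimulation buffer, 2 min kinetic read → rate constant vs DMSO controls.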
Starred values were filed as active, the others as inactive; ? = inconclusive; · = not tested or not shown. Rows were chosen to be rich in hits. Some 1.3% of all compounds tested hit in one or more screens of this group. Unless noted, the call rests on the fitted dose curve.

SMILES	hERG WT inh	Rango complex inh	Rango release inh	KCNH2 3.1 block
COc1ccc(CN2C(=NC(=O)c3ccccc3)SC3CS(=O)(=O)CC32)cc1 (centres undefined)	1.9	-3.2%	5.6%	-34.2
Cc1ccc(Nc2nc(Cl)nc(NC3CCCCC3)n2)cc1	0.9	4.4%	-1.2%	-93.1*
COC(=O)c1cc(Cl)c(NC(=O)/C=C/c2ccc(Cl)cc2)cc1OC	-27.0	-3.5%	-1.8%	-79.6*
OCC1(Cc2ccccc2)CCCN(Cc2ccc(-c3ccco3)cc2)C1 (centres undefined)	-3.6	2.9%	-28.0%	-26.5
O=C(OCC(=O)N1CCCC1=O)c1cc2ccccc2o1	-3.5	2.9%	-1.9%	18.5
COc1ccc(-c2cnnc(N/N=C/c3ccc(-c4ccc([N+](=O)[O-])cc4)o3)n2)cc1	-10.9	-0.5%	-18.3%	-148.6*
O=C(Nc1ccc(Cl)cc1)N1CCC(c2ccccc2)C1 (centres undefined)	6.6	-3.5%	5.6%	3.1
Cc1ccc(S(=O)(=O)C(c2ccccc2)c2c(C)noc2C)cc1 (centres undefined)	15.8	-0.8%	0.3%	-5.7
COc1cccc(NC(=O)CN(C)C(=O)c2cccc(NS(=O)(=O)c3ccc(Br)cc3)c2)c1	-5.2	0.9%	-5.5%	5.9
CCC(=O)c1ccc(OCC(O)CN2CCN(C(c3ccccc3)c3ccccc3)CC2)cc1 (centres undefined)	-87.9*	2.3%	-9.3%	-97.9*
COn1c(-c2ccc(Cl)cc2)nc2ncccc21	-1.4	-0.3%	-3.0%	-1.6
Cc1c(CN2CCC(n3nccc3NC(=O)C3CC3)CC2)[nH]c2ccccc12	-20.8	3.4%	-10.8%	-73.8*
CC(OC(=O)c1cccnc1Cl)C(=O)Nc1ccc2c(c1)OCO2 (centres undefined)	-27.1	4.1%	-13.1%	?
O=C(CN1CCN(Cc2ccccc2)CC1)N/N=C/C=C/c1ccco1	4.4	-5.9%	-10.6%	1.3
O=C1C=CC(=O)N1c1ccccc1N1C(=O)C=CC1=O	-135.1*	1.7%	2.4%	-192.7*
COc1ccc(CCNC(=O)CCCn2ncn3c(cc4occc43)c2=O)c(OC)c1	-3.2	-1.7%	-8.5%	0.4
O=C(C(=O)c1ccc(O)c(O)c1)c1ccc(O)c(O)c1	5.9	0.8%	-5.0%	-6.4
Cc1cc(NC(=O)CCC(=O)N(C(C(=O)NC(C)(C)C)c2ccccc2Cl)C(C)(C)C)no1 (centres undefined)	7.7	-3.0%	-6.6%	-164.6*
COc1ccc(C(=S)NCS(=O)(=O)c2ccc(C)cc2)cc1	-148.2*	-2.4%	1.6%	5.3
N#Cc1ccc(-c2ccc(OCC(O)CN3CCCCC3)cc2)cc1 (centres undefined)	54.9	-3.5%	4.7%	-31.9
O=C(Nc1ccc(N2CCN(C(=O)c3cccs3)CC2)cc1)c1ccc(Br)o1	3.7	1.4%	11.3%	3.7
O=C(O)c1ccc(N2C(=O)c3cccc4c(C(=O)O)ccc(c34)C2=O)cc1	9.3	1.8%	15.8%	-21.5
OCCC1CN(Cc2ccc(-n3cccn3)cc2)CCN1Cc1ccccc1 (centres undefined)	12.3	-0.4%	3.2%	1.4
COc1cc2c(cc1OC)C(C)N(CCc1ccc(Cl)cc1)CC2 (centres undefined)	-12.0	4.0%	-18.2%	-84.4*
Cc1ccc(NC(=O)Nc2ccno2)cc1	1.2	1.8%	4.3%	-111.8*
SMILES	hERG WT inh	Rango complex inh	Rango release inh	KCNH2 3.1 block
COc1ccc(CC2(CO)CCN(Cc3cnn(-c4ccccc4)c3)CC2)cc1	-45.3	-2.8%	-2.5%	-89.2*
COc1ccccc1NC(=O)CN1CCN(CC(=O)Nc2ccc(OCc3ccccc3)cc2)CC1	-24.8	-3.2%	2.5%	-78.7*
Cc1cccc([C@@H]2[C@@H]3C(=O)N(Cc4ccccc4)C(=O)[C@@H]3[C@]3(Cc4ccccc4)C(=O)N(c4cccc(Cl)c4)C(=O)N23)c1	-12.7	0.8%	1.1%	13.8
COc1ccc(C(=O)Nc2cccc(C)n2)cc1S(=O)(=O)N1CCCc2ccccc21	-6.3	4.2%	-1.6%	-5.4
COc1cc(CN2CCN(C(O)(c3ccccc3)c3ccccc3)CC2)cc(OC)c1OC	31.7	-0.8%	1.7%	-75.5*
Cc1cc(CN2C(=O)c3ccccc3C2=O)cc(N2CCOCC2)c1	-293.6*	-1.2%	4.5%	4.6
N#CC(C#N)=C1CCCc2sccc21	27.6	-1.6%	-5.2%	-4.1
Cc1ccc2[nH]c(=O)c(CN(Cc3cccs3)S(=O)(=O)c3ccc4c(c3)OCCO4)cc2c1	3.0	4.1%	8.9%	-120.2*

Source: PubChem (National Center for Advancing Translational Sciences (NCATS))
